Assay outcomes deposited in PubChem by Center for Chemical Genomics, University of Michigan.
Only a selection was taken, and hits are over-represented in it overall.
Dicer inh – inhibitors of Dicer pre-microRNA processing, primary screen, biochemical, cat-ELCCA, chemiluminescence. z-score at 25 µM. AID 1347074, 2019. actives 6% (n = 47,000). cat-ELCCA pre-miR-21 Dicer processing; active compounds read high. Endoribonuclease Dicer (Homo sapiens), Q9UPY3; in the data active = z-score above about 3, passing the limit was not always enough;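 also: plate controls were vehicle for no effect and no enzyme for full effect; higher signal means more uncleaved substrate so more Dicer inhibition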
Active calls of the source: *.

SMILES	Dicer inh
COc1ccc(-n2[nH]c3[nH]c(-c4ccccc4)cc(=O)c3c2=O)cc1	-1.6
COc1ccc2nc(/N=C/c3ccccc3[N+](=O)[O-])sc2c1	0.84
C=C(c1ccccc1)c1ccc(OC)cc1	0.46
CCCCC(=O)N(c1ccc2oc(=O)sc2c1)S(=O)(=O)c1ccccc1	-0.63
Cn1c(=O)[nH]c(=O)c2c1nc(NCCCn1ccnc1)n2CCCc1ccccc1	-0.33
COc1ccc(Nc2nc(NC(=O)Nc3ccc(Cl)cc3)n[nH]2)cc1	10*
COc1oc(-c2ccc(F)cc2)nc1C(F)(F)F	4.7*
CCn1ccnc1C(O)c1ccc(C)cc1 (stereo unspecified)	3.1*
Cc1ccc(S(=O)(=O)N2CCCOC2)cc1	3.8*
O=c1nc(-c2ccc(Cl)cc2)oc2ccccc12	0.94
CC(C)(C)C(=O)NC(=S)Nc1cccc(C(F)(F)F)c1	-0.2
Nc1ccc2nnc(-c3ccccc3)n2n1	1.4
CCOc1cc(C2C(C(=O)OC)=C(C)NC3=C2C(=O)c2ccccc23)c(Cl)cc1OC (stereo unspecified)	-0.7
COc1ccc(Oc2c(C(F)(F)F)oc3c(CN4CCCCC4)c(O)ccc3c2=O)cc1	-0.53
O=[N+]([O-])C1=Cc2cc(Cl)ccc2OC1c1ccccc1Cl (stereo unspecified)	4*
COc1cccc(C2C3=C(Nc4c2c(=O)n(C)c(=O)n4C)c2ccccc2C3=O)c1 (stereo unspecified)	-1.4
CCOC(=O)c1cnc2ccc(OC)cc2c1Cl	-0.1
Nc1ncnc2c1ncn2CCN1CCCCC1	-1.7
CS(=O)(=O)n1nc(-c2ccco2)nc1SCc1ccccc1	2.2
O=C(COC(=O)c1ccccc1Cl)c1ccc(Br)cc1	-0.43
O=S(=O)(NNc1ncccc1-n1cccc1)c1ccc(Cl)c(Cl)c1	1.6
Cc1ccc(-c2nnc(SCC(=O)O)o2)cc1	0.56
CCOC(=O)C1CCN(S(=O)(=O)c2ccc3oc4ccccc4c3c2)CC1	-0.96
CNC(=S)Nc1ccccc1-n1cccc1	0.85
CC1=N/C(=C/c2ccc(Cl)c(Cl)c2)C(=O)O1	3.2*
SMILES	Dicer inh
O=c1c2c(nc(NCCO)n1-c1ccccc1)-c1ccccc1CC21CCCC1	4.1*
COc1ccc(Cc2c(Cl)nc(SC)nc2Cl)cc1	-0.78
CCOC(=O)N1CCN(CC(O)COc2c(C)cc(C)cc2C)CC1 (stereo unspecified)	3.3*
CC(C(=O)Nc1c(F)cccc1F)N1CCN(c2nccc(C(F)(F)F)n2)CC1 (stereo unspecified)	-1.1
C=C1SC(Nc2ccccc2OC)=NC1(C)C	-1.3
CC(=O)C(Sc1nnnn1-c1ccccc1)C(C)=O	-0.44
O=C(O)CC(NC(=O)c1ccccc1)C(=O)O (stereo unspecified)	0.11
C[C@H](Cc1ccc(O)c(O)c1)[C@@H](C)Cc1ccc(O)c(O)c1	0.3
CC(C)C(=O)N(c1ccc2oc(=O)sc2c1)S(=O)(=O)c1ccc(Cl)cc1	25
Cc1nnc(NC(=O)CCCC(=O)O)s1	3.7*
O=c1oc(-c2ccccc2)nc2sc3c(c12)CCCC3	0.54
CSc1nc(-c2ccccn2)nc(N)c1C#N	0.64
CSC1=C(C(=O)c2ccccc2)CC(CC(=O)O)C(=O)N1c1ccccc1 (stereo unspecified)	-0.86
O=C(c1ccco1)c1cn(CCOc2ccc(F)cc2)c2ccccc12	1.6
S=C(NCCn1ccnc1)Nc1ccc(Cl)cc1	0.86
Cc1ccc(C(=O)CC(=O)c2ccc(C)cc2O)cc1	3.6*
Cc1cc(SCC2=NNC(=O)C2)c(C)cc1Cl	-0.62
CCc1ccc2[nH]c(C(=O)NCCN3CCOCC3)cc2c1	-1.8
CCOC(=O)NNC(=O)NCCCc1ccc2ccc3cccc4ccc1c2c34	2.3
CCCSc1ccc([N+](=O)[O-])c(NC(=NCCS(=O)(=O)O)NC(=O)OC)c1	1
CCCCCN=C1NS(=O)(=O)c2ccccc21	0.71
c1ccc(-c2nc(NCCN3CCOCC3)c3ccccc3n2)cc1	3.3*
Cc1nnc(N2C(=O)c3oc4ccccc4c(=O)c3C2c2cccc(Oc3ccccc3)c2)s1 (stereo unspecified)	-0.46
Cc1nnc(Nc2ccc(Cl)cc2)s1	2.8
Cn1cccc1CNCCc1ccc(S(N)(=O)=O)cc1	2.3
SMILES	Dicer inh
CCOC(=O)C1=C(Nc2ccc(OC(=O)Nc3ccccc3)cc2)C(=O)N(C(C)(C)C)C1	1.4
CCCCc1c(C)c(C#N)c2nc3ccccc3n2c1N1CCN(CCO)CC1	2.5
CC(C)C(=O)N(c1ccc2oc(=O)sc2c1)S(=O)(=O)c1ccc(F)cc1	-3.1
COc1cc(C(=O)NNS(C)(=O)=O)c(-n2c(C)ccc2C)cc1OC	-1.1
Nc1c(Cl)cc(-c2noc(-c3cccs3)n2)cc1Cl	-1.8
COCCNC(=O)C(=O)NCC1CCCO1 (stereo unspecified)	2
CCCCC(=O)Nc1nc2ccc(S(C)(=O)=O)cc2s1	1.5
CN(C)CCNc1ncnc2c1sc1nc3c(cc12)COC(C)(C)C3	0.01
COc1ccc(C2CC(=O)C3=C(C2)Nc2ccccc2NC3c2ccc(SC)cc2)cc1OC (stereo unspecified)	5.2*
Nc1nonc1-c1nc2ccccc2n1CC(=O)N1CCN(c2ccc(F)cc2)CC1	3.4*
CCOC(=O)c1cc(C(C)(C)C)n(-c2ccc(N3CCOCC3)cc2)c1C	1.2
COc1ccc(C2C(C#N)=C3N=C(N)c4ccccc4N3C3=C2C(=O)CC(C)(C)C3)c(OC)c1 (stereo unspecified)	3
CC(C)(C)NNC(=S)Nc1cccc(F)c1	-0.44
O=C(Nc1ccc2oc(-c3cccc4ccccc34)nc2c1)c1ccc([N+](=O)[O-])o1	1.7
CC(C)(C)NC1C=C(c2ccccc2)Sc2nc(-c3ccccc3)cn21 (stereo unspecified)	0.61
CC1N=C(SCc2c(F)cccc2Cl)N2C(C)N=C(SCc3c(F)cccc3Cl)N12 (stereo unspecified)	-0.41
O=[N+]([O-])c1cccnc1Sc1nccc(-c2cccnc2)n1	-0.47
COc1ccc(-c2[nH]ncc2/C=N/NC(=S)NC(C)(C)C)cc1	-0.03
O=C(Nc1ccccc1)c1cccc(C(=O)Nc2ccccc2)c1F	-0.38
Cc1ccc(/C(O)=C2/C(=O)C(=O)N(CCCN3CCOCC3)C23C(=O)N(C)c2ccccc23)cc1F (stereo unspecified)	-3.9
Cc1cc(C)c2nc(-c3ccc(C(F)(F)F)cc3)oc(=O)c2c1	-1.3
O=C(NC1CCCC1)c1cc2n(n1)C(C(F)(F)F)CC(c1ccc(Br)cc1)N2 (stereo unspecified)	4.4*
Oc1cc2c(cc1C(c1ccc(C(F)(F)F)cc1)N1CCOCC1)OCO2 (stereo unspecified)	6.5*
CCOc1cc(C2C(C#N)=C(N)Oc3n[nH]c(C)c32)ccc1OCc1ccc(Cl)cc1 (stereo unspecified)	-5.8
Cc1ccc(-n2c(=O)[nH]c3sc(-c4ccccc4)cc3c2=O)cc1	3.2*
